# Reference: PubChem BioAssay (EPA / NIEHS)
# Active and inactive are the calls of the source. How the source made its calls: active means hit-call score of the fitted dose curve at least 0.9, where 1 is the maximum; inactive means score below 0.9.
# What was measured:
# [1] = read-out: Tissue Factor, F3 (gene 2152); experiment: BSK_CASM3C_TissueFactor: BioMAP Diversity Plus: CASM3C Assay for Tissue Factor Biomarker Activity (AID 2283052); conditions: primary human coronary artery smooth muscle cells; actives raise or lower the signal;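 further: cell surface tissue factor protein level read by ELISA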
# [2] = read-out: Interferon-gamma inducible Protein 10 (IP10), CXCL10 (gene 3627); experiment: BSK_hDFCGF_IP10: BioMAP Diversity Plus: hDFCGF Assay for Interferon-gamma inducible Protein 10 (IP10) Biomarker Activity (AID 2283053); conditions: primary human foreskin fibroblasts; actives raise or lower the signal
# Summary of the method: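 IP-10 levels, quantified by ELISA, are taken from human foreskin fibroblast cultures 24 h after chemical treatment, with DMSO serving as negative control and baseline for bidirectional analysis.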
# [3] = read-out: Urokinase-type plasminogen activator receptor (uPAR), PLAUR (gene 5329); experiment: BSK_CASM3C_uPAR: BioMAP Diversity Plus: CASM3C Assay for Urokinase-type plasminogen activator receptor (uPAR) Biomarker Activity (AID 2283054); conditions: primary human coronary artery smooth muscle cells; actives raise or lower the signal;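 further: cell-surface uPAR protein level quantified by ELISA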
# [4] = read-out: Vascular cell adhesion molecule 1 (VCAM1), VCAM1 (gene 7412); experiment: BSK_CASM3C_VCAM1: BioMAP Diversity Plus: CASM3C Assay for Vascular cell adhesion molecule 1 (VCAM1) Biomarker Activity (AID 2283055); conditions: primary human coronary artery smooth muscle cells; actives raise or lower the signal;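 further: VCAM-1 protein level quantified by ELISA on the cells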
# [5] = read-out: Collagen III, COL3A1 (gene 1281); experiment: BSK_hDFCGF_CollagenIII: BioMAP Diversity Plus: hDFCGF Assay for Collagen III Biomarker Activity (AID 2283056); conditions: primary human foreskin fibroblasts; actives raise or lower the signal
# Summary of the method: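 hDFCGF primary human dermal fibroblasts; 24 h chemical exposure; collagen III by ELISA; bidirectional curve fit vs DMSO baseline (gain or loss of signal).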
# [6] = read-out: Interleukin-8 (IL8), CXCL8 (gene 3576); experiment: BSK_hDFCGF_IL8: BioMAP Diversity Plus: hDFCGF Assay for Interleukin-8 (IL8) Biomarker Activity (AID 2283058); conditions: primary human foreskin fibroblasts; actives raise or lower the signal
# Summary of the method: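 ELISA read-out of IL-8 from primary human foreskin fibroblast cultures taken 24 h after dosing; values are bidirectional fits relative to DMSO vehicle.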
# [7] = BSK_hDFCGF_Proliferation: Cell Proliferation Assessment in the BioMAP Diversity Plus: hDFCGF Assay (AID 2283059); conditions: primary human foreskin fibroblasts;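 further: curves fitted for both rise and fall of signal versus DMSO baseline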
# Summary of the method: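 This proliferation readout used SRB total-protein staining of human foreskin fibroblasts […], normalized to DMSO with bidirectional curve fitting.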
# [8] = read-out: Macrophage colony-stimulating factor (MCSF), CSF1 (gene 1435); experiment: BSK_hDFCGF_MCSF: BioMAP Diversity Plus: hDFCGF Assay for Macrophage colony-stimulating factor (MCSF) Biomarker Activity (AID 2283060); conditions: primary human foreskin fibroblasts; actives raise or lower the signal
# Summary of the method: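 ELISA read-out of M-CSF in human dermal foreskin fibroblast cultures, 24 h after chemical dosing; gain or loss of signal fitted bidirectionally relative to DMSO baseline.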
# [9] = BSK_hDFCGF_SRB: Viability Assessment in the BioMAP Diversity Plus: hDFCGF Assay (AID 2283061); conditions: primary human foreskin fibroblasts;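 further: cells exposed to compound for 24 h before the read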
# Summary of the method: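 Primary human foreskin fibroblasts; 24 h post-dose; fixed 10% TCA, stained 0.1% SRB, A560 read; total protein as overt cytotoxicity measure; curves fit bidirectionally vs DMSO control.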
# [10] = read-out: Monokine induced gamma interferon (MIG), CXCL9 (gene 4283); experiment: BSK_hDFCGF_MIG: BioMAP Diversity Plus: hDFCGF Assay for Monokine induced gamma interferon (MIG) Biomarker Activity (AID 2283063); conditions: primary human foreskin fibroblasts; actives raise or lower the signal
# Summary of the method: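 Fibroblasts (human foreskin, primary) dosed, 24 h, MIG by ELISA; fit bidirectional vs DMSO.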
# [11] = read-out: Matrix Metallopeptidase 1 (MMP1), MMP1 (gene 4312); experiment: BSK_hDFCGF_MMP1: BioMAP Diversity Plus: hDFCGF Assay for Matrix Metallopeptidase 1 (MMP1) Biomarker Activity (AID 2283064); conditions: primary human foreskin fibroblasts; actives raise or lower the signal
# Summary of the method: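 Primary human foreskin fibroblasts exposed to chemicals for 24 h; MMP1 measured by ELISA. Cytotoxicity tracked by SRB staining in parallel cultures; bidirectional fit relative to DMSO.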
# [12] = read-out: Vascular cell adhesion molecule 1 (VCAM1), VCAM1 (gene 7412); experiment: BSK_hDFCGF_VCAM1: BioMAP Diversity Plus: hDFCGF Assay for Vascular cell adhesion molecule 1 (VCAM1) Biomarker Activity (AID 2283065); conditions: primary human foreskin fibroblasts; actives raise or lower the signal
# Summary of the method: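 ELISA read-out of VCAM-1 on human skin fibroblasts, 24 h post-dose; gain or loss of signal fitted bidirectionally against DMSO baseline.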
# [13] = read-out: Plasminogen activator inhibitor-1 (PAI1), SERPINE1 (gene 5054); experiment: BSK_hDFCGF_PAI1: BioMAP Diversity Plus: hDFCGF Assay for Plasminogen activator inhibitor-1 (PAI1) Biomarker Activity (AID 2283066); conditions: primary human foreskin fibroblasts; actives raise or lower the signal
# Summary of the method: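 PAI-1 levels, determined by ELISA, served as the endpoint in human foreskin fibroblast cultures exposed to compound for 24 h, with DMSO as baseline.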
# [14] = read-out: Intercellular Adhesion Molecule 1 (ICAM1), ICAM1 (gene 3383); experiment: BSK_KF3CT_ICAM1: BioMAP Diversity Plus: KF3CT Assay for Intercellular Adhesion Molecule 1 (ICAM1) Biomarker Activity (AID 2283067); conditions: primary human keratinocytes with fibroblasts; actives raise or lower the signal
# Summary of the method: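 ELISA readout of ICAM-1; KF3CT human skin co-culture (keratinocytes + foreskin fibroblasts), 24 h post-dose; gain/loss fit vs DMSO baseline.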
# [15] = read-out: Interferon-gamma inducible Protein 10 (IP10), CXCL10 (gene 3627); experiment: BSK_KF3CT_IP10: BioMAP Diversity Plus: KF3CT Assay for Interferon-gamma inducible Protein 10 (IP10) Biomarker Activity (AID 2283068); conditions: primary human keratinocytes with fibroblasts; actives raise or lower the signal
# Summary of the method: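 Signal is secreted/surface IP-10 by ELISA in a human primary skin co-culture of keratinocytes and foreskin fibroblasts, taken 24 h post-dosing; DMSO served as negative control.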
# [16] = BSK_KF3CT_SRB: Viability Assessment in the BioMAP Diversity Plus: KF3CT Assay (AID 2283069); conditions: primary human keratinocytes with fibroblasts;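 further: total protein by sulforhodamine B staining as a cytotoxicity measure; read 24 h after compound addition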
# Summary of the method: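 Human keratinocyte and foreskin fibroblast co-culture exposed to chemical for 24 h. Total protein measured in parallel cultures by 0.1% sulforhodamine B staining after 10% TCA fixation, read at 560 nm; bidirectional fit relative to DMSO.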
# [17] = read-out: Interleukin-1 alpha (IL1a), IL1A (gene 3552); experiment: BSK_KF3CT_IL1a: BioMAP Diversity Plus: KF3CT Assay for Interleukin-1 alpha (IL1a) Biomarker Activity (AID 2283070); conditions: primary human keratinocytes with fibroblasts; actives raise or lower the signal
# Summary of the method: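 Primary human keratinocyte plus foreskin fibroblast co-culture, dosed and measured at 24 h in 96-well plates. IL-1a level quantified by ELISA; bidirectional fit relative to DMSO.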
# [18] = read-out: TIMP metallopeptidase inhibitor 2 (TIMP2), TIMP2 (gene 7077); experiment: BSK_KF3CT_TIMP2: BioMAP Diversity Plus: KF3CT Assay for TIMP metallopeptidase inhibitor 2 (TIMP2) Biomarker Activity (AID 2283071); conditions: primary human keratinocytes with fibroblasts; actives raise or lower the signal
# Summary of the method: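 Keratinocyte–fibroblast co-culture, 24 h exposure; TIMP-2 ELISA, DMSO-normalised bidirectional fit. Parallel SRB (0.1%, TCA-fixed, 560 nm) total-protein staining gauges cytotoxicity.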
# [19] = read-out: TIMP metallopeptidase inhibitor 1 (TIMP1), TIMP1 (gene 7076); experiment: BSK_hDFCGF_TIMP1: BioMAP Diversity Plus: hDFCGF Assay for TIMP metallopeptidase inhibitor 1 (TIMP1) Biomarker Activity (AID 2283062); conditions: primary human foreskin fibroblasts; actives raise or lower the signal
# Summary of the method: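 ELISA readout of TIMP-1 from human dermal foreskin fibroblast cultures 24 h post-dosing. Curves were fitted in both directions against DMSO baseline, with SRB total-protein staining in parallel cultures as a cytotoxicity check.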
compound,measurement,setting,value
O=C(c1ccc(O)cc1O)c1ccc(O)cc1O,outcome,[1],inactive
same,outcome,[2],inactive
same,outcome,[3],inactive
same,outcome,[4],inactive
same,outcome,[5],inactive
same,outcome,[6],inactive
same,outcome,[7],inactive
same,outcome,[8],inactive
same,outcome,[9],inactive
same,outcome,[10],inactive
same,outcome,[11],inactive
same,outcome,[12],inactive
same,outcome,[13],inactive
same,outcome,[14],inactive
same,outcome,[15],inactive
same,outcome,[16],inactive
same,outcome,[17],inactive
same,outcome,[18],inactive
CCOC(=O)NCCOc1ccc(Oc2ccccc2)cc1,outcome,[1],inactive
same,outcome,[2],inactive
same,outcome,[3],inactive
same,outcome,[4],inactive
same,AC50,[5],12.6 µM (active)
same,outcome,[6],inactive
same,AC50,[7],24.7 µM (active)
same,AC50,[8],23.1 µM (active)
same,outcome,[9],inactive
same,outcome,[10],inactive
same,outcome,[11],inactive
same,outcome,[12],inactive
same,outcome,[13],inactive
same,outcome,[14],inactive
same,outcome,[15],inactive
same,outcome,[16],inactive
same,outcome,[17],inactive
same,outcome,[18],inactive
CCCCOC(=O)C(C)Oc1ccc(Oc2ccc(C(F)(F)F)cn2)cc1 (configuration not stated),outcome,[1],inactive
same,outcome,[2],inactive
same,outcome,[3],inactive
same,outcome,[4],inactive
same,outcome,[5],inactive
same,outcome,[6],inactive
same,outcome,[7],inactive
same,outcome,[8],inactive
same,outcome,[9],inactive
same,outcome,[10],inactive
same,outcome,[11],inactive
same,outcome,[12],inactive
same,outcome,[13],inactive
same,outcome,[14],inactive
same,outcome,[15],inactive
same,outcome,[16],inactive
same,outcome,[17],inactive
same,outcome,[18],inactive
C#C[C@]1(O)CC[C@H]2[C@@H]3CCC4=CC(=O)CC[C@@H]4[C@H]3CC[C@@]21CC,outcome,[1],inactive
same,outcome,[2],inactive
same,outcome,[3],inactive
same,outcome,[4],inactive
same,outcome,[5],inactive
same,outcome,[6],inactive
same,outcome,[7],inactive
same,outcome,[9],inactive
same,outcome,[19],inactive
same,outcome,[10],inactive
same,outcome,[11],inactive
same,outcome,[12],inactive
same,outcome,[13],inactive
same,outcome,[14],inactive
same,outcome,[15],inactive
same,outcome,[16],inactive
same,outcome,[17],inactive
same,outcome,[18],inactive
